Measured values as given in ChEMBL document CHEMBL3988442, “University of Dundee, Small-Polar-MMV Screening Library” (2021).
In all, about 66,000 compounds went through this assay and about 960 (1.5%) showed an effect of 50% or more. The sample as a whole holds a higher share of strong results than the screen did.

Test system: Trypanosoma brucei
Experiment: Trypanosoma brucei 72 hour study
Format: functional, organism-based
Set-up: scale not given: in the data most compounds retested in dose-response had high values

SMILES | Percent Effect (30.3 µM, […]) | Percent Effect (30 µM, 30.03 µM)
CCN1CCN2CCCN(S(=O)(=O)c3ccc(S(C)(=O)=O)cc3)C2C1=O (configuration not stated) | 30.28% | –
CC(NC(=O)NCCCN1CCCCCC1=O)c1nncn1C (configuration not stated) | -29.33% | –
COCCN1CC[C@@H]2CN(Cc3nccn3C)C[C@@H]2C1.O=C(O)C(F)(F)F.O=C(O)C(F)(F)F | – | 27.97%
CCN(CC)S(=O)(=O)c1ccc(CNC(=O)N2CCC(C#N)CC2)cc1 | – | 70.46%
CCc1nc(NCC(=O)N2CCOCC2)c2c(n1)c(C)nn2CC | – | 60.24%
Cc1nccc(NCc2cncc3c2CCN(CC2CCOC2)C3)n1.Cl.Cl (configuration not stated) | -74.45% | –
O=C(c1csc2nc(-c3ccc(Cl)cc3)cn12)N1CCCC(CO)C1 (configuration not stated) | – | -27.9%
CN(C)c1nc2c(c(N3CCc4ccccc4C3)n1)CCNC2 | – | 100.4%
COc1cccc(CN2CCCCCC2c2cccc(C)c2)c1O (configuration not stated) | – | -7.245%
Fc1ccc(-c2cnc(C3CCNCC3)cn2)cc1 | 58.37% | –
Cc1nn(CC(=O)N2CCN(Cc3cn(C)nc3C)CC2)cc1Br | – | -22.12%
CNc1cc(C)nc(N2C[C@@H](C(=O)O)[C@H](C3CC3)C2)n1 | – | -4.016%
CC(C)N(C)Cc1cnc2n1CCN(Cc1cccc(F)c1)C2.O=C(O)C(F)(F)F.O=C(O)C(F)(F)F | -6.591% | –
Cn1ccc2c(C(=O)N3CCC(C(N)=O)CC3)cccc21 | – | 51.42%
CC(C)(N)C(=O)N1CCCC(C(=O)c2ccc(C(C)(C)C)cc2)C1 (configuration not stated) | 89.7% | –
COc1cc(N2CC[C@@H]3O[C@H](C(=O)N(C)C)C[C@@H]32)ncn1.O=C(O)C(F)(F)F | -9.278% | –
CSc1ccc(-c2nc(CN3CCC(C(N)=O)CC3)c(C)o2)cc1 | – | 22.66%
COc1cccc(N2CCN(CC(O)c3ccc(C)cc3)CC2)c1 (configuration not stated) | – | 17.53%
CCCN(Cc1cccnc1)C1CC(C)(C)NC(C)(C)C1.O=C(O)CC(O)(CC(=O)O)C(=O)O | 3.437% | –
CC(C)(C)Nc1nc(-c2cccnc2)c(-c2ccnc(NCCO)n2)s1 | 94.16% | –
CCC1CN(C(=O)c2csc3nc(-c4ccc(Cl)cc4)cn23)CCN1 (configuration not stated) | – | 66.56%
COCC(=O)N1CCC2(CC1)CN(c1ncccn1)CCO2 | -22.4% | –
Cc1ccc(-c2cc(C3CCNCC3)nc(C)n2)cc1.Cl | 86.87% | –
CCCc1nc(NCC(=O)N2CCOCC2)c2c(n1)c(C)nn2CC | -24.9% | –

SMILES | Percent Effect (30.3 µM, […]) | Percent Effect (30 µM, 30.03 µM)
Cc1cc(C)c2cc(CNCc3ccc(C)o3)c3nn(C)c(=O)n3c2c1 | -8.702% | –
CN(C)[C@@H]1CN(Cc2ccccn2)C[C@H]1c1cn(C)c2ccccc12.Cl | 22.59% | –
CN1CCCC[C@@H]2[C@H]1[C@@H](c1ccccc1)CCN2C(=O)c1cccnc1 | -28.46% | –
O=C(NCc1cccs1)[C@H]1CO[C@H]2CCN(C3CCCC3)C[C@H]2C1.O=C(O)C(F)(F)F | -53.03% | –
O=C(c1ccc(-c2cc[nH]n2)cc1)N1CC[C@H](CO)[C@H](O)C1 | – | 0.05802%
CN(Cc1ccco1)[C@@H]1CN(Cc2ccsc2)C[C@@H]2CCCO[C@@H]21.O=C(O)C(F)(F)F.O=C(O)C(F)(F)F | – | 27.39%
CC(C)NC(=O)Cn1ccc2c(Cl)cccc21 | – | -29.64%
Cc1ccc(-n2cc(CN3CCOCC3)c(-c3cccc(C)c3)n2)cc1 | 3.807% | –
Cc1cc(NC2CCc3ncnn3C2)n2ncnc2n1 (configuration not stated) | – | -36.85%
Cc1occc1C(=O)N1CCC[C@]2(C[C@@H](OCc3ccccn3)CO2)C1.O=C(O)C(F)(F)F | -89.01% | –
CN1CCO[C@@H]2CN(C(=O)Cc3cccs3)CC[C@@H]2C1.O=C(O)C(F)(F)F | -41.5% | –
CCc1noc(CS(=O)(=O)c2cccc(OC)c2)n1 | -11.01% | –
CC(C)C[C@H](NC(=O)Cn1ccc2c(Cl)cccc21)C(=O)O | – | -31.2%
COc1ccc(C(C)NCCC(N)=O)cc1F (configuration not stated) | – | -19.58%
CN(Cc1cccnc1)[C@@H]1CN(C(=O)c2ccoc2)[C@@H]2CCCO[C@H]12.O=C(O)C(F)(F)F.O=C(O)C(F)(F)F | -7.538% | –
CN(CC(=O)NCC(F)(F)F)C(=O)c1ccc(C(=O)OC(C)(C)C)cc1 | – | 14.69%
COC(=O)c1ccc2c(-c3ccnc(NCCO)n3)c[nH]c2c1 | 8.363% | –
Cc1ccc(CN(CCCn2ccnc2)Cc2cnc(N(C)C)nc2)s1.O=C(O)CC(O)(CC(=O)O)C(=O)O | -19.58% | –
Cc1nc[nH]c1CN1CCN(C(=O)C2(C)CC2)[C@H]2CS(=O)(=O)C[C@H]21 | – | 1.317%
CNCC(=O)Nc1ccc(-c2cnc(NCCS(C)(=O)=O)nc2)cc1 | -12.7% | –
O=C(NCc1ccccc1-n1cccn1)C1CC2(CCNCC2)CN1 (configuration not stated) | – | 40.65%
c1ncc2c(n1)CN(c1ncnc3[nH]ccc13)CC2 | – | -32.45%
CCN1CCC2(CC1)CC(NCc1cccc(C)n1)c1ccccc1O2.O=C(O)C(F)(F)F.O=C(O)C(F)(F)F.O=C(O)C(F)(F)F (configuration not stated) | – | -8.099%
